For four compounds, inhibition results are on record in PubChem BioAssay.

Values without a mark were called inactive. No rule for the calls is given here.

In this experiment the target is Pantothenate synthetase (Mycobacterium tuberculosis (strain ATCC 25618 / H37Rv)) (UniProt P9WIL5). Put plainly: Recombinant Mtb pantothenate synthetase (PanC) inhibitors, coupled enzyme, confirmatory (AID 375).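 Also: 0% = full reaction with vehicle and 100% = no enzyme background.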 The note with it: coupled enzyme assay; at 10 µM, hits give high values.
Pantothenate synthetase (Mycobacterium tuberculosis (strain ATCC 25618 / H37Rv)), sequence (P9WIL5 whole entry, looked up): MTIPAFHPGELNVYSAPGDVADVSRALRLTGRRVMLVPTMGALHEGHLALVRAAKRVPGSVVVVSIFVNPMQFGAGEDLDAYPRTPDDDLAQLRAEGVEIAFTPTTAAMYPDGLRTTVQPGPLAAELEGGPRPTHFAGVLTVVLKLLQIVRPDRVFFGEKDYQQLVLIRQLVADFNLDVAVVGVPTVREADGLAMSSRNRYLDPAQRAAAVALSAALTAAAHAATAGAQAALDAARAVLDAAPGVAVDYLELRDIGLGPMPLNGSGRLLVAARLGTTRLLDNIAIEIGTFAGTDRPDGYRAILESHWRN
For the compound `Cn1c(=O)oc2cc(S(=O)(=O)NCCC(=O)N3CCc4ccccc4C3)ccc21`, the inhibition is 0%.

For `Cc1nn(CC(O)Cn2c3c(c4ccccc42)CCN(C)C3=O)c(C)c1Br` (centres undefined), the inhibition was 7%.

On to `CC1=CCC2C(=O)N(c3nc(C)cc(C)n3)C(=O)C2C1` (centres undefined), for which the inhibition is 0%.

Consider `COc1cccc(/C=N/n2c(C)nc3ccccc32)c1OC`, for which the inhibition is 0%.
